Several values for one entry are separate records, joined by “and”; a condition that tells them apart may be missing. Equal entries are not always repeated. Inconclusive results are not listed. Values without a mark were called inactive. Activity calls are given as the source filed them. Calls follow the shape of the dose curve; as a rule, active = well fitted cell-killing curve with a large enough effect; inconclusive = small, poorly fitted or top-dose-only effect; inactive = flat fitted curve, though single readings scatter.
Test: Cell Viability - LYMP2-002 (AID 977);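 also: compound exposure lasted 24 h at 37 °C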;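 as to activity change, negative = cytotoxic: plate controls were DMSO only for no effect and 92 µM tetraoctylammonium bromide for full effect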
Details: LYMP2-002 lymphoblastoid cell viability, qHTS; series mostly up to 92.2 µM; activity change, negative = cytotoxic: at the top concentration
Source text: NIH Chemical Genomics Center [NCGC]
NIH Molecular Libraries Screening Centers Network [MLSCN]
National Institutes of Environmental Health Sciences [NIEHS]
National Toxicology Program [NTP]
We have developed a 1536-well cell-based assay for quantitative high throughput screening (qHTS) against a number of cell lines to determine in vitro cytotoxicity of small molecules. This particular assay uses a human lymphoblastoid cell line (LYMP2-002) purchased from Coriell Institute for Medical Research.
NCGC Assay Protocol Summary:
The CellTiter-Glo luminescent cell viability assay (Promega) is a homogeneous method to measure the number of viable cells in culture. The end point readout of this assay is based on quantitation of intracellular ATP, an indicator of metabolic activity, using the luciferase reaction. Luciferase catalyzes the oxidation of beetle Luciferin to oxyluciferin and light in the presence of ATP. The luminescent signal is proportional to amount of ATP present.
Using the CellTiter-Glo luminescent cell viability assay, the amount of cellular ATP was measured in the lymphoblastoid cell line with complete culture medium following compound treatment for 24 hours. The assay was performed in opaque white Kalypsys 1536-well plates. In the screen, tetraoctylammonium bromide was used as positive control. Library compounds were measured for their ability to cause acute toxicity in the cell line, as reflected by a decrease in intracellular ATP levels, in a concentration-dependent manner. […] AC50 values were determined from concentration-response data modeled with the standard Hill equation.
qHTS protocol for CellTiter Glo lymphoblastoid cellular assay
[Step] [Parameter] [Value] [Description]
1. Reagent; 5 uL; 2500 lymphoblastoid cells/well
2. Time; 5 hr; 37 C incubation
4. Controls; 23 nL; Tetraoctylammonium bromide 6.4pM to 92 uM
5. Time; 24 hr; 37 C incubation
6. Reagent; 5 uL; CellTiter Glo reagent
7. Time; 30 min; Room Temperature
8. Detection; Luminescence; Viewlux plate reader
Keywords: cell viability, cytotoxicity, lymphoblastoid cell line, luminescence, NTPHTS, NTPHTS_NCGC, NIEHS, DSSTox, MLSMR, MLSCN, NIH Roadmap, qHTS, NCGC
Potency is read from the fitted curve at half-maximal effect.

Question: Which Potency does the source give for `[Cl-].[Cl-].[Hg+2]` here?
Answer: 20 µM (active)

Question: With `CCOC(=O)c1ccccc1C(=O)OCC` as the molecule, how does the Potency read?
Answer: inactive

Question: For `[O]=[Cr](=[O])([OH])[O][Cr](=[O])(=[O])[OH]`, which Potency is on record?
Answer: 12.6 µM (active) and 15.8 µM (active) and 10 µM (active)

Question: For `CCCCCl`, which “activity change, negative = cytotoxic” value is on record?
Answer: -7.87%

Question: With `C=CCN=C=S` as the molecule, how does the “activity change, negative = cytotoxic” value read?
Answer: 3.09%

Question: With `COc1ccc2c(c1OC)C(=O)OC2C1c2cc3c(cc2CCN1C)OCO3` (stereo unspecified) as the molecule, how does the “activity change, negative = cytotoxic” value read?
Answer: -2.61%

Question: Which “activity change, negative = cytotoxic” value does the source give for `CC(C)CCON=O` here?
Answer: 3.76%

Question: Which “activity change, negative = cytotoxic” value does the source give for `O=CC=O` here?
Answer: -4.42%

Question: With `C[C@H]1CC[C@@H]2[C@@H](C)[C@H]3[C@H](C[C@H]4[C@@H]5CC=C6CC(O[C@@H]7O[C@H](CO)[C@H](O)[C@H](O[C@@H]8O[C@H](CO)[C@@H](O)[C@H](O)[C@H]8O)[C@H]7O[C@H]7O[C@@H](C)[C@H](O)[C@@H](O)[C@H]7O)CC[C@]6(C)[C@H]5CC[C@]34C)N2C1` (stereo partly specified) as the molecule, how does the Potency read?
Answer: 50.1 µM (active)

Question: With `O=C(O)C(Cl)(Cl)Cl` as the molecule, how does the Potency read?
Answer: inactive

Question: With `O=C1CCO1` as the molecule, how does the “activity change, negative = cytotoxic” value read?
Answer: 10.2%

Question: For `ClCC1CO1` (stereo unspecified), which “activity change, negative = cytotoxic” value is on record?
Answer: -2.42%

Question: For `ClC(Cl)(Cl)Cl`, which Potency is on record?
Answer: inactive

Question: For `Clc1ccccc1Cl`, which “activity change, negative = cytotoxic” value is on record?
Answer: -17.1%

Question: With `NNC(N)=O` as the molecule, how does the “activity change, negative = cytotoxic” value read?
Answer: 5.51%

Question: Which Potency does the source give for `O=C1C2CC=CCC2C(=O)N1SC(Cl)(Cl)Cl` (stereo unspecified) here?
Answer: 6.31 µM (active) and 10 µM (active)

Question: Which “activity change, negative = cytotoxic” value does the source give for `COC1=CC(=O)O[C@@H](/C=C/c2ccccc2)C1` here?
Answer: 13%

Question: Which “activity change, negative = cytotoxic” value does the source give for `[O]=[Cd]` here?
Answer: -0.564%

Question: For `CC(C)(C)c1cc(O)ccc1O`, which Potency is on record?
Answer: inactive

Question: For `CCCCCCCCOC(=O)c1ccccc1C(=O)OCCCCCCCC`, which “activity change, negative = cytotoxic” value is on record?
Answer: 2.51%

Question: With `O=Cc1ccco1` as the molecule, how does the “activity change, negative = cytotoxic” value read?
Answer: 4.58%

Question: Which “activity change, negative = cytotoxic” value does the source give for `C[C@H]1CCC[C@H](O)CCCCCc2cc(O)cc(O)c2C(=O)O1` here?
Answer: -4.45%

Question: For `S=C=S`, which “activity change, negative = cytotoxic” value is on record?
Answer: -7.12%

Question: For `O=C1C=CC(=O)C=C1`, which “activity change, negative = cytotoxic” value is on record?
Answer: -23.2%

Question: For `O=C/C=C/c1ccccc1`, which Potency is on record?
Answer: inactive

Question: With `O=[N+]([O-])c1ccc(F)c([N+](=O)[O-])c1` as the molecule, how does the “activity change, negative = cytotoxic” value read?
Answer: -29.1%

Question: For `O=[N+]([O-])c1ccccc1`, which “activity change, negative = cytotoxic” value is on record?
Answer: 14.5%

Question: For `ClC=C(Cl)Cl`, which “activity change, negative = cytotoxic” value is on record?
Answer: -1.07%

Question: For `Oc1cc(Cl)c(Cl)cc1Cl`, which “activity change, negative = cytotoxic” value is on record?
Answer: -6.8%

Question: Which Potency does the source give for `CC(C)Nc1ccc(Nc2ccccc2)cc1` here?
Answer: 25.1 µM (active)

Question: With `C[C@]12CCC(=O)C[C@@H]1CC[C@@H]1[C@@H]2CC[C@]2(C)[C@@H](O)CC[C@@H]12` as the molecule, how does the “activity change, negative = cytotoxic” value read?
Answer: 10.5%
